Screens from PubChem.
In the library only some 2.2% were active in any assay of this set; here they are far more common.
HepG2 tox – kills HepG2 cells in TGF-b inhibitor counter-screen | HepG2 CAGA-GFP viability, ATP luminescence, 18 h | Potency, µM (highest dose often 46.1 µM), most hits filed as cytotoxic | hit rate 0.76% among 410,000 | AID 588856
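CellTiter-Glo luminescence gave cytotoxicity after 18 hours at 37 degrees C. The cells were HepG2 CAGA-GFP in 1% FBS DMEM, stimulated with 500 pg/mL TGF-beta after compound addition. %Activity was normalised to no-cell wells (complete cell-killing) and DMSO (no toxicity), and curves were fitted and classified.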
TGFb inhibitor – TGF-b pathway inhibition; HepG2 CAGA-GFP TGF-b/SMAD3 reporter, GFP fluorescence, 18 h; TGF-beta stimulated, 500 pg/mL final; Potency, µM (titrated, usually from 46.1 µM), actives largely listed as inhibitors; hit rate 1.2% among 410,000; further: nearly all actives have a fitted effect of over 65% in size
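Read-out: total well GFP (ex488/em500-530) summed from mean per-cell fluorescence. Cells: HEPG2 CAGA-GFP, 1% FBS DMEM, 18 h at 37 degrees C with 500 pg/mL final TGF-beta. Unstimulated wells served as the full-inhibition control; stimulated DMSO wells = 0%.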
ATXN2 expr inh – inhibitors of ATXN2 expression | HEK-293 ATXN2-luciferase reporter, luminescence, 24 h | Potency, µM (top dose mostly 57 µM), hits mostly inhibitors | hit rate 0.72% among 360,000 | AID 1745845; further: nearly all actives have a fitted effect of over 55% in size
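ATXN2-luciferase reporter cells (luciferase flanked by upstream and downstream ATXN2 gene portions) were treated 24 h at 37 °C with compounds at up to 57 uM. SteadyGlo luminescence gave expression; GF-AFC fluorescence gave viability.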
mIDH1 inhibitor – inhibitors of human mutant IDH1 R132H; IDH1-R132H enzyme, NADPH consumption, diaphorase/resazurin fluorescence; AID 602179; O75874; Potency, µM (top dose mostly 76.6 µM), actives largely listed as inhibitors; hit rate 0.093% among 390,000; further: nearly all actives have a fitted effect of over 65% in size
Target sequence (O75874 whole entry R132H, stated change not applied): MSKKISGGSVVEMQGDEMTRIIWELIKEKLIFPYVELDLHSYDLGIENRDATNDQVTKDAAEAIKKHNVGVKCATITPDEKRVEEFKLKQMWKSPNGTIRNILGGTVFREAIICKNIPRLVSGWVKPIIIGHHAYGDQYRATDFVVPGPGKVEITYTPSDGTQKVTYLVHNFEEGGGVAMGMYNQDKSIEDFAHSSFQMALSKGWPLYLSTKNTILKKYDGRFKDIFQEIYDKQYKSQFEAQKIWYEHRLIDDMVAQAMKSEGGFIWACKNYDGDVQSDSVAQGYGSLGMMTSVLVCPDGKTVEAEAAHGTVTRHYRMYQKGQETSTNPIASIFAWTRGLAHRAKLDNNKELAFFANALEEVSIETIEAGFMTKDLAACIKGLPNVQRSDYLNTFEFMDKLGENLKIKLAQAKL
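IDH1-R132H (0.5 ug/mL) preincubated 30 min with compound, then NADPH (0.016 mM) and alpha-KG (2 mM) added; 80 min at RT, pH 7.5. Remaining NADPH coupled via diaphorase/resazurin to fluorescence (540/590 nm); concentration-response curves normalized to no-enzyme control.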
LDHA inh – LDHA (human) enzyme inhibition; AID 1347041; P00338; activity change, % (values are at about 110 or 230 µM); purified LDHA, NADH/diaphorase-resazurin fluorescence; stronger effect = lower value; hit rate 0.15% among 480,000; in the data active means activity change below about -30%; inconclusive means mostly about -25% to -30%
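LDH5 2 nM; NADH 0.06 mM, pyruvate 0.2 mM; 200 mM Tris pH 7.4, EDTA, Tween-20; 5 min RT. Detection: diaphorase 0.133 mg/mL + resazurin 37 µM, fluorescence ex540/em590 at 0 and 20 min; normalized to enzyme-free and DMSO wells.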
S2 tox – viability counter-screen for ATXN expression inhibitors; S2 cells (HEK-293 line with an ATXN2-luciferase reporter) viability, CellTiter-Fluor protease fluorescence, 24 h; Potency, µM (titrated, usually from 56.7 µM), most hits filed as cytotoxic; hit rate 0.49% among 400,000; AID 651635; further: nearly all actives have a fitted effect of over 40% in size
Of the large screens only hits and unclear results are named; the others gave an inactive call; ! = not active in a repeat. Unless noted, the call rests on the fitted dose curve; in most records, active means well fitted curve in the direction sought with a large enough effect; inconclusive means small, poorly fitted or top-dose-only effect, or another doubt; inactive means no such curve, though single readings can be large; an effect the other way counts as inactive or inconclusive.

COC(=O)c1ccc(/C=N/OCc2ccc(OC)c(F)c2)cc1	none (no result: HepG2 tox, TGFb inhibitor, ATXN2 expr inh, mIDH1 inhibitor, S2 tox)
OC1CCCN(Cc2c3ccccc3cc3ccccc23)C1 (centres undefined)	ATXN2 expr inh 18µM
CC(C)c1ccc(NC(=O)Nc2nc(C(N)C(C)C)cs2)cc1 (centres undefined)	TGFb inhibitor inconclusive, ATXN2 expr inh inconclusive, S2 tox inconclusive (no result: mIDH1 inhibitor)
CCOc1ccc(NC(=O)Nc2cc(C(C)C)c(O)cc2C)cc1	none
CCCCCCCCCn1c2c(c(=N)c3c1CCC3)CCCC2	TGFb inhibitor 6.31µM, ATXN2 expr inh inconclusive, S2 tox inconclusive
O=S(=O)(Nc1cc(F)ccc1F)c1ccc2[nH]c3c(c2c1)CCCC3	TGFb inhibitor inconclusive, ATXN2 expr inh inconclusive, S2 tox inconclusive
c1cc(-c2cc3nc(NC4CCCCC4)ccn3n2)ccc1OCCN1CCOCC1	TGFb inhibitor 11.2µM, ATXN2 expr inh inconclusive, S2 tox 25.1µM (no result: mIDH1 inhibitor)
CC(=O)N1CCCc2cc(S(=O)(=O)N3CCCC(C(=O)N4CCN(c5cc(C)ccc5C)CC4)C3)ccc21 (centres undefined)	TGFb inhibitor 13µM, ATXN2 expr inh 20µM, S2 tox 25µM!
O=C(c1[nH]ncc1-c1cccc(Br)c1)C1CO1 (centres undefined)	TGFb inhibitor inconclusive, S2 tox inconclusive
COc1cccc(/C=N/NC(=O)c2ccc(=O)n(C)c2)c1O	ATXN2 expr inh 15µM (no result: S2 tox)
CC(C)(C)Cc1c(-c2ccc(F)cc2)nc2ccc(Cl)cn12	TGFb inhibitor 11µM, S2 tox inconclusive
Cc1cccc(OCC(=O)Nc2cc(NC(=O)COc3cccc(C)c3C)cc(C(=O)O)c2)c1C	none (no result: ATXN2 expr inh)
COc1ccc(NC(=S)NC(NC(=O)c2cccc(Cl)c2)C(Cl)(Cl)Cl)c([N+](=O)[O-])c1 (centres undefined)	TGFb inhibitor 22.4µM, ATXN2 expr inh inconclusive, S2 tox inconclusive
COc1ccc(/C=C2\SC(=N)N(c3nccs3)C2=O)cc1OC	ATXN2 expr inh 11.2µM, S2 tox inconclusive
O=C(Nc1oc2ccccc2c(=O)c1-c1ccc2c(c1)OCO2)c1ccccc1	LDHA inh -36 (no result: HepG2 tox, TGFb inhibitor, ATXN2 expr inh, mIDH1 inhibitor, S2 tox)
Cc1cc2oc(C(=O)Nc3cccc(-c4nc5ccccc5o4)c3)c(C)c2cc1C	none
CCn1c2c(c(=N)c3c1CCC3)CCCC2	none
O=[N+]([O-])c1cccc(C2NCC(c3ccccc3Cl)c3c2[nH]c2ccccc32)c1 (centres undefined)	TGFb inhibitor inconclusive, S2 tox inconclusive
COc1cc(O)ccc1/C=N/NC(=O)c1ccc([N+](=O)[O-])cc1	none
CN1CCCN(C(=O)c2cccc(Cl)c2)CC1	none
CC(=NNc1nc2ccccc2o1)c1ncccn1	TGFb inhibitor inconclusive, ATXN2 expr inh inconclusive, S2 tox inconclusive
O=C(NCc1ccco1)C(c1ccccc1)N(C(=O)Cc1cccs1)c1ccccc1 (centres undefined)	none
CCCc1nc2ccc(Br)cn2c1Cc1ccccc1OC	TGFb inhibitor 16µM, ATXN2 expr inh inconclusive, S2 tox 22µM (no result: mIDH1 inhibitor)
O=C(/C=C/c1ccccc1)NCC(=O)N/N=C/c1ccco1	none
Nn1c(SCC(=O)N2CCOCC2)nnc1C1CC1	none
CCN(CC)c1ccc(/C=N/Nc2nc3ccccc3[nH]2)c(O)c1	TGFb inhibitor 15.8µM, ATXN2 expr inh inconclusive, S2 tox 5.01µM
CCN(CC)CCNC(=O)c1c(C)n(-c2ccccc2)c2cc(Br)c(OC)cc12	HepG2 tox 20µM, TGFb inhibitor inconclusive, ATXN2 expr inh inconclusive, S2 tox inconclusive
COc1ccc(CCN2CC(C(=O)NCc3cnn(C)c3)CCC2=O)cc1 (centres undefined)	none (no result: ATXN2 expr inh)
CN1CCCN(C(=O)c2cccc(-c3ccc(C=C4C(=O)Nc5ccc(Cl)cc54)o3)c2)CC1	ATXN2 expr inh 7.7µM (no result: HepG2 tox, TGFb inhibitor, mIDH1 inhibitor, LDHA inh, S2 tox)
FC(F)(F)c1cccc(NC(=S)NCCN2CCOCC2)c1	none
FC(F)(F)c1cccc(-c2cc3nc(NC4CCCCC4)ccn3n2)c1	TGFb inhibitor 15.8µM, ATXN2 expr inh inconclusive, S2 tox inconclusive (no result: mIDH1 inhibitor)
O=C(/C=C/c1ccc(-c2ccc(Cl)cc2Cl)o1)c1ccc(Br)cc1	none (no result: HepG2 tox, TGFb inhibitor, ATXN2 expr inh, mIDH1 inhibitor, S2 tox)
Cc1ccccc1S(=O)(=O)Nc1nc2ccccc2nc1Cl	none
Cc1cc(O)c2c(CN3CCN(Cc4ccccc4)CC3)cc(=O)oc2c1	TGFb inhibitor inconclusive, LDHA inh -31!, S2 tox inconclusive (no result: ATXN2 expr inh)
CCOc1ccc(NC(=O)Nc2cccc(C(=O)O)c2)cc1	ATXN2 expr inh 1µM
O=C1ON=C(c2ccccc2)/C1=C/c1ccc(-c2ccccc2[N+](=O)[O-])o1	TGFb inhibitor 20µM, mIDH1 inhibitor inconclusive
COC(=O)[C@@H]1[C@@H](C#N)C2(c3ccccc3-c3ccccc32)N(c2ccc(Cl)cc2)N1C#N	TGFb inhibitor inconclusive, ATXN2 expr inh 10µM, S2 tox 28µM
O=C(O)Cc1ccc(NS(=O)(=O)c2ccc(C3CCCCC3)cc2)cc1	none (no result: HepG2 tox, TGFb inhibitor, ATXN2 expr inh, mIDH1 inhibitor, S2 tox)
CCN1/C(=C/c2cc[n+](C)cc2)C=Cc2cc(C)ccc21	TGFb inhibitor inconclusive, ATXN2 expr inh inconclusive (no result: S2 tox)
CCN(CC)C(=O)c1cc2cc(Br)ccc2oc1=O	HepG2 tox 7.1µM, S2 tox inconclusive
Cc1ccc(C(=O)C(CC(=O)c2ccccc2)S(=O)(=O)c2ccc(C)cc2)cc1 (centres undefined)	none (no result: HepG2 tox, TGFb inhibitor, ATXN2 expr inh, mIDH1 inhibitor, S2 tox)
COCCNC(=O)CCc1c(C)nc2c(c(C)nn2-c2ccc(C)c(C)c2)c1C	S2 tox inconclusive (no result: ATXN2 expr inh)
O=C(COC(=O)c1ccc(Oc2ccccc2)cc1)c1ccccc1	none (no result: HepG2 tox, TGFb inhibitor, ATXN2 expr inh, mIDH1 inhibitor, S2 tox)
Cc1ccc(-n2nc3ccc(NC(=O)c4cc5ccccc5o4)cc3n2)cc1	none
O=C(CSc1cc(Cl)ccc1Cl)NCC(=O)Nc1ccc(F)c(F)c1F	S2 tox inconclusive
COc1ccc(N2C(=O)CC(Sc3ncn[nH]3)C2=O)c(OC)c1 (centres undefined)	TGFb inhibitor inconclusive, ATXN2 expr inh 22µM (no result: S2 tox)
O=C(CN1CCN(c2ccc(Cl)cc2)CC1)Nc1ccc(Cl)c(C(F)(F)F)c1	TGFb inhibitor 10µM, ATXN2 expr inh inconclusive, S2 tox inconclusive
O=C(O)CSCc1ccc(Cl)c(Cl)c1	none (no result: HepG2 tox, TGFb inhibitor, ATXN2 expr inh, mIDH1 inhibitor, S2 tox)
CCCn1c(-n2nc(C)c(C)c2C)nc2c1c(=O)n(CCN1CCOCC1)c(=O)n2C	none (no result: HepG2 tox, TGFb inhibitor, ATXN2 expr inh, mIDH1 inhibitor, S2 tox)
O=C(Nc1ccccc1)C1=C(c2ccccc2)S(=O)(=O)CCS1(=O)=O	HepG2 tox 2.51µM, TGFb inhibitor 2.51µM, ATXN2 expr inh 5.62µM, S2 tox 8.91µM
CN(Cc1cnc2nc(N)nc(N)c2n1)c1ccc(C(=O)N[C@H](CCC(=O)O)C(=O)O)cc1	none (no result: HepG2 tox, TGFb inhibitor, ATXN2 expr inh, mIDH1 inhibitor, LDHA inh)
CCOC(=O)c1sc(NC(=O)CCN2CCCCCC2)c(C(=O)OCC)c1C	HepG2 tox 18µM, TGFb inhibitor inconclusive
CC(C)C[C@@H](CN1CCC[C@@H]1CN1C(=O)C(=O)NC[C@@H]1Cc1ccccc1)N1C[C@H](Cc2ccccc2)N(CC2CCCCC2)C(=O)C1=O	ATXN2 expr inh inconclusive, S2 tox 22µM (no result: HepG2 tox, TGFb inhibitor, mIDH1 inhibitor)
